About 83,000 compounds went through this panel and 20% of them were active in at least one assay; those are over-represented in the sample as a whole.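 48-hour exposure, single concentration, 96-well plates; percent growth endpoint where 0 means no net growth. Active: below 10.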 Activity calls are given as the source filed them. *1 amine or outer side, *2 acyl side, *3 side chain or, on linkers, in order; H or OH if unused. Where a SMILES comes first, the peptide text is derived from it. Bridges are numbered along the chain shown (N, C = ends). Roman numbers before positions name the chains, in order. [ ]: non-standard residue; d: D form. Actinocin(1to9) = Cc1c2oc3c(C)ccc(C(=O)[*:2])c3nc-2c(C(=O)[*:1])c(N)c1=O; NMeV = CN[CH](C(=O)O)C(C)C; Sar = CNCC(=O)O
Tests used:
Assay in all cases: NCI-60 one-dose screen, 48 h (100 = growth as untreated, 0 = no growth, -100 = all killed)
[1] = test system: HCT-15 colon; conditions: 10 µM unless noted
[2] = test system: HT29 colon; conditions: 10 µM unless noted
[3] = test system: SNB-75 CNS; conditions: 10 µM unless noted
[4] = test system: SNB-19 CNS; conditions: 10 µM unless noted
[5] = test system: U251 CNS; conditions: 10 µM unless noted
[6] = test system: PC-3 prostate; conditions: 10 µM unless noted
[7] = test system: SK-MEL-5 melanoma; conditions: 10 µM unless noted
[8] = test system: UACC-62 melanoma; conditions: 10 µM unless noted
[9] = test system: LOX IMVI melanoma; conditions: 10 µM
[10] = test system: EKVX NSCLC; conditions: 10 µM unless noted
[11] = test system: SN12C renal; conditions: 10 µM unless noted
[12] = test system: UO-31 renal; conditions: 10 µM unless noted
[13] = test system: TK-10 renal; conditions: 10 µM unless noted
[14] = test system: ACHN renal; conditions: 10 µM unless noted
[15] = test system: CAKI-1 renal; conditions: 10 µM unless noted
[16] = test system: CCRF-CEM leukemia; conditions: 10 µM unless noted
[17] = test system: SK-MEL-2 melanoma; conditions: 10 µM unless noted
[18] = test system: A498 renal; conditions: 10 µM unless noted
[19] = test system: MOLT-4 leukemia; conditions: 10 µM unless noted
[20] = test system: SK-MEL-28 melanoma; conditions: 10 µM unless noted

Measured: growth

Cc1ccc(N2C(=O)C=CC2=O)cc1
inactive: [1] 114% | [2] 96.3% | [3] 89.6% | [4] 95.4% | [5] 102% | [6] 97.4% | [7] 91.2% | [8] 104% | [9] 97.7% | [10] 116% | [11] 93.7% | [12] 90% | [13] 99.5% | [14] 68.1% | [15] 86.1% | [16] 13.7%

CCC(C)C1NC(=O)C(NC(=O)c2c3nc4c(C(=O)NC5C(=O)NC(C(C)CC)C(=O)N6CCCC6C(=O)N(C)CC(=O)N(C)C(C(C)C)C(=O)OC5C)ccc(C)c4oc-3c(C)c(=O)c2N)C(C)OC(=O)C(C(C)C)N(C)C(=O)CN(C)C(=O)C2CCCN2C1=O (configuration not stated) (I: TIP[Sar][NMeV] / II: TIP[Sar][NMeV]; ester I:1-I:C, II:1-II:C; linker I:N-II:N via Actinocin(1to9); configuration not given here)
inactive: [11] 15.4%
active: [1] 2.48% | [2] 0.216% | [3] -87.2% | [4] 4.27% | [5] 1.81% | [6] -3.84% | [8] -67.8% | [9] 0.241% | [17] -43.2% | [10] 8.25% | [12] -15.6% | [13] 3.49% | [14] -4.88% | [15] -13.1% | [16] -5.99%

COC(=O)C(=[N+]=[N-])C(=O)c1ccc([N+](=O)[O-])o1
inactive: [1] 10.5% | [2] 61.5% | [3] 103% | [4] 92.9% | [5] 88.7% | [6] 74% | [7] 93.6% | [8] 74% | [9] 78.9% | [17] 95.5% | [10] 111% | [12] 89.7% | [14] 67.1% | [15] 104% | [18] 69.1% | [16] 83.9% | [19] 93.6%

CN(C)CCSC1=Nc2ccc(Cl)cc2C(c2ccccc2Cl)N(C)C1 (configuration not stated)
inactive: [1] 62.5% | [2] 50.9% | [3] 11.9% | [4] 63.1% | [5] 71.2% | [6] 48.5% | [7] 68.7% | [8] 29.2% | [20] 70.9% | [10] 81% | [11] 63.8% | [12] 24.5% | [13] 64.9% | [14] 74.2% | [15] 20.5% | [18] 127% | [16] 85.2% | [19] 79.2%

Cc1cc(I)nc2ccccc12
inactive: [1] 105% | [2] 109% | [3] 99.7% | [4] 107% | [5] 110% | [6] 96.8% | [7] 104% | [8] 117% | [9] 100% | [10] 101% | [12] 91.7% | [13] 113% | [14] 107% | [15] 98.7% | [18] 117% | [16] 92.2% | [19] 101%

O=C(c1ccccc1)N(CCCl)C(=O)N(CCCl)C(=O)c1ccccc1
inactive: [1] 99.4% | [2] 97.4% | [3] 98.8% | [4] 90.5% | [5] 102% | [6] 88.5% | [7] 96.2% | [8] 93.8% | [9] 88.2% | [17] 93.5% | [11] 94.1% | [12] 82.4% | [13] 103% | [14] 94.1% | [15] 97.3% | [18] 96.6% | [16] 100% | [19] 86.3%

CC(C)N=C(N)/N=C(\N)Nc1ccc2ccc3ccccc3c2c1
active: [1] -91.5% | [2] -84.4% | [3] -20.7% | [4] -92.6% | [5] -67.9% | [6] -7.75% | [7] -98.1% | [8] -75.6% | [20] -78.2% | [17] -81.8% | [10] -91.2% | [11] -84.6% | [12] -58.4% | [13] -89.6% | [14] -89.2% | [18] -73.7% | [19] -3.58%
inactive: [16] 12.3%

CN1CCC(CN2c3ccccc3Sc3ccccc32)C1 (configuration not stated)
inactive: [1] 83.9% | [2] 45.8% | [3] 57.7% | [4] 98.1% | [5] 91.1% | [6] 63.6% | [7] 76.6% | [8] 90.4% | [9] 76.5% | [17] 114% | [10] 107% | [11] 97.1% | [12] 60.2% | [13] 92% | [14] 86.1% | [18] 109% | [16] 72.7% | [19] 79.1%

C/C(=N/NC(N)=S)c1ccc(C)cc1
inactive: [1] 79.9% | [2] 55.8% | [3] 92.9% | [4] 104% | [5] 84.9% | [6] 90.6% | [8] 103% | [9] 108% | [20] 111% | [10] 53.9% | [11] 87.4% | [12] 68.1% | [13] 102% | [15] 99.8% | [18] 94.7% | [16] 43.3% | [19] 63.9%

Cc1c(O)ccc(SC#N)c1C
inactive: [1] 96.9% | [2] 112% | [3] 95.3% | [4] 96.5% | [5] 101% | [6] 86.1% | [7] 106% | [8] 94.6% | [9] 101% | [17] 103% | [10] 121% | [11] 95.3% | [13] 107% | [14] 103% | [18] 127% | [16] 30.7% | [19] 97.5%

CCCCCC[C@@H](O)C/C=C\CCCCCCCC(=O)OCCOC
inactive: [1] 103% | [2] 101% | [3] 90% | [4] 97.8% | [5] 105% | [6] 90.4% | [7] 96.2% | [8] 90.6% | [9] 86% | [17] 97.6% | [10] 79.1% | [11] 98.3% | [13] 99.1% | [14] 100% | [18] 107% | [16] 94.3%

CCCCCCCCCCCC[n+]1ccccc1 (tested in a mixture with another compound)
active: [2] -30.1% | [3] -45.9% | [4] -10.2% | [5] -24.1% | [7] -98.5% | [8] -62.3% | [9] -58.3% | [20] -19.1% | [17] -83.5% | [10] -20.5% | [11] -15.9% | [12] 1.25% | [13] -47.5% | [16] -2.6% | [19] -30.6%
inactive: [1] 38.5% | [14] 22.2% | [18] 42%

NC(=S)N/N=C/c1ncccc1O
inactive: [1] 33.7% | [2] 28.5% | [3] 26.7% | [4] 29.1% | [5] 25.4% | [6] 37% | [8] 18.3% | [9] 10.5% | [17] 103% | [10] 44.1% | [11] 20.5% | [13] 71.2% | [14] 10.7% | [15] 15.1%
active: [12] 1.36% | [16] 1.76% | [19] 4.88%

CCOc1ccc(C(C[N+](=O)[O-])Sc2ccccc2N)cc1 (configuration not stated)
inactive: [3] 61.3% | [4] 46.2% | [6] 10.7% | [7] 40.9% | [8] 64.6% | [17] 98.7% | [10] 66.9% | [11] 65% | [13] 106% | [14] 55.4% | [15] 64.6% | [18] 109% | [16] 30.3%
active: [1] -11.3% | [2] -49.7% | [5] 9.82% | [12] -62.9% | [19] 4.52%

COc1cc([C@@H]2c3cc4c(cc3[C@H](OC3OC5COC(c6ccccc6)OC5C(O)C3O)[C@H]3COC(=O)[C@H]23)OCO4)cc(OC)c1OC (some centres not stated)
inactive: [1] 41.1% | [2] 23.2% | [3] 75.9% | [4] 79.9% | [5] 55.8% | [8] 79.4% | [9] 30.2% | [10] 74.7% | [11] 41.8% | [12] 35.2% | [14] 32.6% | [15] 31% | [18] 26.2% | [16] 16.2%
active: [6] 8.28% | [7] -33.3% | [17] 2.6% | [19] -7.44%

CCOC(=O)C1(C)CCCC1N (configuration not stated)
inactive: [1] 108% | [2] 116% | [3] 86.3% | [4] 93.6% | [5] 110% | [6] 104% | [7] 98% | [8] 91.6% | [20] 109% | [17] 113% | [10] 108% | [11] 101% | [12] 83.7% | [13] 98.7% | [15] 87.6% | [18] 106% | [16] 103% | [19] 103%

Source: PubChem BioAssay (NCI)
